Measured values from PMC4552634, “A New Set of Chemical Starting Points with Plasmodium falciparum Transmission-Blocking Potential for Antimalarial Drug Discovery” (PLoS ONE, 2015).
Where two headings read alike, the source gives them in different places. About 3,200 (25%) of roughly 13,000 compounds showed an effect of 50% or more. The list shows a part of the results.

System: P. falciparum stage V gametocytes
Design: BacTiter-Glo ATP luminescence viability of purified stage V gametocytes in 384-well plates, per cent inhibition versus DMSO
Conditions: 48 h, 5 µM, inhibitor

## O=c1cc(NCCCNCc2ccc(C(F)(F)F)c(F)c2)[nH]c2ccccc12 [TCMDC-139428]
  % Inhibition: -42.45%

## CC(C)c1ccc(NC(=O)N[C@H]2CCN(CCCCCNC(=O)/C=C/c3ccc(Cl)c(Cl)c3)C2)cc1 [TCMDC-139510]
  % Inhibition: 104.6%

## O=C(Nc1cccc(CN2CCCN(Cc3ccc(O)cc3)CC2)c1)c1ccc2ccccc2n1 [TCMDC-141860]
  % Inhibition: 34.74%

## CCCN(CCC)C(=S)N=Nc1c(O)[nH]c2ccccc12 [TCMDC-138078]
  % Inhibition: -20.57%

## O=C(Nc1cccc(OC2CCN(Cc3ccccc3)CC2)c1)Nc1cccc([N+](=O)[O-])c1 [TCMDC-139544]
  % Inhibition: -4.381%

## O=c1cc(NCCCNC2CCCc3c2cc(Cl)c(Cl)c3Cl)[nH]c2ccccc12 (stereo not shown) [TCMDC-139478]
  % Inhibition: 2.268%

## Cl.Oc1cccc(Nc2nc(NCC3CCCO3)c3ccccc3n2)c1 (stereo not drawn) [TCMDC-123641]
  % Inhibition: -25.34%

## O=C(Nc1ccc([N+](=O)[O-])cc1Cl)c1cc2ccccc2cc1O [TCMDC-123517]
  % Inhibition: 12.28%

## S=C(NCCc1ccc(Cl)cc1)NC1CCC(CN2CCC(c3c[nH]c4ccccc34)CC2)CC1 (stereo not shown) [TCMDC-140183]
% Inhibition
  % Inhibition: 98.47%

## Cc1cccc2[nH]c(-c3cccc(-c4ccc(NC(=O)Cc5ccon5)cc4)c3)nc12 [TCMDC-136906]
  % Inhibition: -38.48%

## Oc1ccc2[nH]cc(C3CCN(CCCCCCCCCN4CCC(c5c[nH]c6ccc(O)cc56)CC4)CC3)c2c1 [TCMDC-139003]
  % Inhibition: 74.24%

## O=C(OCc1ccccc1)N1CCc2c([nH]c3ccccc23)C1CCC(F)(F)F (stereo not shown) [TCMDC-134555]
  % Inhibition: -59.21%

## O=C(c1ccc(-c2cccc(-c3nc4cc(C(F)(F)F)ccc4[nH]3)c2)cc1)N1CCCCC1CN1CCC(O)C1 (stereo not shown) [TCMDC-132348]
  % Inhibition: -20.7%

## CCCCNCC(O)COc1ccccc1-c1ccc(N/N=C/c2cccc3ccccc23)nn1 (stereo not shown) [TCMDC-139416]
  % Inhibition: 102.4%

## COc1ccc2nc(-c3ccc(C(=O)NCCCN4CCN(c5cc(Cl)ccc5OC)CC4)cc3)[nH]c2c1 [TCMDC-140024]
  % Inhibition: -1.879%

## COc1ccc(CCN(C)CCCCNC(=O)c2ccc(NC(=O)c3ccc(Cl)cc3)cc2)c(OC)c1 [TCMDC-138506]
  % Inhibition: 49.32%

## CC(=O)N(Cc1nc(-c2cc(C(F)(F)F)cc(C(F)(F)F)c2)cs1)c1c(C)cccc1C [TCMDC-135641]
  % Inhibition: 20.05%

## CN1CCN(CC2(Nc3nccc(NCc4ccc(Cl)cc4Cl)n3)CCCCC2)CC1 [TCMDC-135114]
  % Inhibition: 73.23%

## CCCCOC(=O)C1=C(C)NC2=C(C(=O)CCC2)C1c1ccc(OC)c(Br)c1 (stereo not shown) [TCMDC-124210]
  % Inhibition: -70.69%

## Cc1cccc(S(=O)(=O)Nc2cccc(CCN3CCC(N4CCCCC4)CC3)c2)c1 [TCMDC-134087]
  % Inhibition: 26.17%

## COc1ccc(-c2ccc(NC(=O)c3cccc(Cl)c3)cc2)cc1CN1CCN(C)CC1 [TCMDC-132526]
  % Inhibition: 82.79%

## Cc1ccc(Cn2ncc(N3CCCNCC3)c(Cl)c2=O)cc1NC(=O)Nc1ccc(-c2ccccc2)cc1 [TCMDC-141924]
  % Inhibition: 99.19%

## Cc1cc(=O)c(-c2ccc(Oc3cccc(Cl)c3)cc2)c(C)[nH]1 [TCMDC-137265]
  % Inhibition: 67.32%

## COc1cc(OC)cc(C(=O)Nc2nc(-c3ccc(NC(=O)c4ccccc4)cc3)cs2)c1 [TCMDC-125112]
  % Inhibition: -27.73%

## Cc1[nH]c2ccccc2c1C(=O)C(C)Sc1nnc(-c2ccccc2F)o1 (stereo not drawn) [TCMDC-125312]
  % Inhibition: 68.46%

## COc1cc2nc(-c3ccccc3)nc(N3CCN(C(=O)c4ccco4)CC3)c2cc1OC [TCMDC-125059]
  % Inhibition: -9.427%

## Cn1nc(-c2ccc(S(=O)(=O)N3CCC(CCN4CCC(c5c[nH]c6ccccc56)CC4)CC3)s2)cc1C(F)(F)F [TCMDC-140168]
  % Inhibition: 106.2%

## CS(=O)(=O)NCCCNCc1ccc(-c2cccc(-c3nc4ccc(C(F)(F)F)cc4[nH]3)c2)cc1 [TCMDC-133087]
  % Inhibition: 6.297%

## COc1ccc(C)c(Nc2ccnc(Nc3cccc(-c4nc5ccccc5[nH]4)c3)n2)c1 [TCMDC-138696]
  % Inhibition: 21%

## O=C(Cc1ccc(NC(=O)c2ccc(O)c(-c3ccc(Cl)c(Cl)c3)c2)cc1)NCCN1CCOCC1 [TCMDC-140853]
  % Inhibition: -3.124%

## CC(C)C[C@H](NC(=O)c1ccc(OCCN2CCOCC2)cc1)C(=O)NC(/C=N/N1CCCC1=O)C(C)C (stereo partly shown) [TCMDC-136276]
  % Inhibition: 20.05%

## CCCn1c(Sc2ccc(C#N)c([N+](=O)[O-])c2)nnc1-c1ccc(Cl)cc1 [TCMDC-135581]
  % Inhibition: 50.77%

## Cn1cncc1-c1cc2c(Nc3ccc(OCc4ccccc4)cc3)ncnc2cn1 [TCMDC-137188]
  % Inhibition: -27.44%

## Oc1ccc2nc(NCCCc3ccccc3)nc(NCCCc3ccccc3)c2c1 [TCMDC-138382]
  % Inhibition: 90.22%

## Fc1ccc(-c2cc(NCCCn3ccnc3)nc(-c3cccnc3)n2)cc1 [TCMDC-123785]
  % Inhibition: 9.204%

## FC(F)(F)c1cccc(Nc2nc3ccccc3nc2Nc2cccc(C(F)(F)F)c2)c1 [TCMDC-124162]
  % Inhibition: 95.6%

## O=C(Nc1cccc(-c2nn3ccccc3c2-c2ccnc(Nc3cccc(F)c3)n2)c1)c1c(F)ccc(F)c1F [TCMDC-135844]
  % Inhibition: -56.6%

## Cc1cc(C(F)(F)F)n2nc(C(=O)N(Cc3cncn3Cc3ccccc3F)CC3CC3)cc2n1 [TCMDC-132463]
  % Inhibition: -10.43%

## CC1(C)N=C(N)N=C(N)N1OCCCOc1ccc(N)cc1 [TCMDC-131698]
  % Inhibition: -10.87%

## CC(=O)Oc1c(C2CCN(CCCCNC(=O)c3ccc(NC(=O)c4ccc(Cl)cc4)cc3)CC2)ccc2ccccc12 [TCMDC-138657]
  % Inhibition: 89.12%

## CCCCCSc1cc(O)c(C(CNC)C(C)C)cc1OC (stereo not shown) [TCMDC-125495]
  % Inhibition: -82.86%

## CN1CCCN(Cc2cccc(-c3ccc(CNC(=O)c4cccc(Cl)c4)c(F)c3)c2)CC1 [TCMDC-133370]
  % Inhibition: 8.787%

## COc1ccc(-c2onc(C(F)(F)F)c2-c2cc3ccccc3o2)c(O)c1 [TCMDC-124534]
  % Inhibition: 7.209%

## Cc1c(C(=O)NC2CCC(CN3CCC(c4c[nH]c5ccccc45)CC3)CC2)cnn1-c1c(Cl)cc(Cl)cc1Cl (stereo not drawn) [TCMDC-140357]
  % Inhibition: 8.343%

## COc1c(C2CCN(CCCCNC(=O)c3ccc(-c4ccc(C#N)cc4)nc3)CC2)ccc2c1CCCC2 [TCMDC-134688]
  % Inhibition: -0.6168%

## O=C(/C=C/c1ccc(Cl)c(Cl)c1)NCCCCCN1CCC(CCNC(=O)/C=C/c2cc(C(F)(F)F)ccc2F)CC1 [TCMDC-140005]
  % Inhibition: -14.45%

## CC(C)(C)OC(=O)N[C@@H](Cc1ccccc1)C(=O)Nc1cccc(-c2cccc(NC(=O)[C@H](Cc3ccccc3)NC(=O)OC(C)(C)C)c2)c1 [TCMDC-131873]
  % Inhibition: -20.04%

## O=C(c1ccc([N+](=O)[O-])o1)N1CCC(Cc2ccc(C(F)(F)F)cc2)CC1 [TCMDC-124805]
  % Inhibition: 110.5%

## Cc1nc(-c2ccc(-c3ccc(NC(=O)c4coc5ccc(N6CC(C)NC(C)C6)cc45)cc3)c(C)c2)no1 (stereo not drawn) [TCMDC-141309]
  % Inhibition: -4.933%

## CC(=O)c1cccc(NC(=O)c2ccc(Cl)c(S(=O)(=O)N3CCc4ccccc43)c2)c1 [TCMDC-124431]
  % Inhibition: 4.693%

## CC(C)(C(=O)Nc1ccc(N2CCC3(CCCN(CC4CC4)C3)CC2)c(Cl)c1)c1cccc(C(F)(F)F)c1 [TCMDC-134639]
  % Inhibition: -12.77%

## CC1(C)N=C(N)N=C(N)N1OCc1ccc2ccccc2c1 [TCMDC-125513]
  % Inhibition: 17.08%

## Cc1ccccc1CNc1noc(-c2sccc2Br)n1 [TCMDC-134183]
  % Inhibition: -16.29%

## O=C(Nc1cccc(CN2CCCN(Cc3ccc(O)cc3)CC2)c1)c1cc(F)cc(F)c1 [TCMDC-141881]
  % Inhibition: 2.179%

## COc1ccc(Nc2nccc(-c3cccc(NC(=O)c4cc5cc(F)ccc5[nH]4)c3)n2)cc1 [TCMDC-133307]
  % Inhibition: 7.51%

## COc1cc2nccc(Nc3cc(C)cc(O)c3)c2cc1OC.Cl [TCMDC-138196]
  % Inhibition: -1.594%

## Cc1ccc(C(=O)Nc2ccc(Cl)c(N3CCN(CCc4ccccc4)CC3)c2)cc1 [TCMDC-133536]
  % Inhibition: -30.75%

## Cc1cccc2[nH]c(-c3cccc(-c4ccc(NC(=O)NCc5ccccc5)cc4)c3)nc12 [TCMDC-133158]
  % Inhibition: -0.2096%

## Cc1ccc(NCC(=O)Nc2ccc(F)c(Cl)c2)cc1S(=O)(=O)N1CCOCC1 [TCMDC-123553]
  % Inhibition: -4.453%

## S=C(NCCc1ccc(Cl)cc1)NC1CCC(CN2CCC(c3c[nH]c4ccccc34)CC2)CC1 (stereo not shown) [TCMDC-140201]
% Inhibition
  % Inhibition: 56.68%

## Nc1nccc(-c2ccc3c(/C=C/c4ccccc4)cnc(N)c3c2)n1 [TCMDC-136382]
  % Inhibition: -22.89%

## Cc1cccc(CN2CCCN(Cc3cccc(C(=O)Nc4ccc(C(C)(C)C)cc4)c3)CC2)c1 [TCMDC-135984]
  % Inhibition: -91.41%

## C[C@H](Cc1ccc(Oc2ccc(C[C@@H](C)NC[C@H](O)c3cccc(Cl)c3)cc2)cc1)NC[C@H](O)c1cccc(Cl)c1 [TCMDC-131560]
  % Inhibition: 108%

## O=C1COC(c2ccccc2)(c2ccccc2)CN1CC1CCN(Cc2ccc(O)cc2Cl)C1 (stereo not shown) [TCMDC-136338]
  % Inhibition: 44.26%

## O=S(=O)(c1ccc(Oc2ccccc2)cc1)N(CCC(O)(C(F)(F)F)C(F)(F)F)Cc1cccc(O)c1 [TCMDC-133480]
  % Inhibition: 74.25%

## Fc1ccc(CNc2ccc3ncc(-c4cccnc4)n3n2)cc1 [TCMDC-136674]
  % Inhibition: 19.94%

## CN=C(N)c1ccc(NC(=O)Nc2ccc(C(N)=NC)cc2)cc1 [TCMDC-137211]
  % Inhibition: 3.891%

## COc1ccc(Cl)cc1N1CCN(CCCNC(=O)c2ccc(-c3nc4ccc(C(F)(F)F)cc4[nH]3)c(C)c2)CC1 [TCMDC-140121]
  % Inhibition: -20.72%

## Cc1[nH]c2c(C)cc(NS(C)(=O)=O)cc2c1C1CCN(CC2CCN(C(=O)/C=C/c3ccc(Cl)c(Cl)c3)CC2)CC1 [TCMDC-140173]
  % Inhibition: -57.53%

## CN(Cc1cccc(F)c1)C1CCN(c2cc(NC(=O)c3ccc(F)cc3)ccn2)C1 (stereo not shown) [TCMDC-135004]
  % Inhibition: -24.42%

## COc1cccc(CNC[C@@H](O)[C@H](Cc2ccccc2)NC(=O)c2cc3c4c(c2)c(C(C)C)cn4CCS(=O)(=O)N3C)c1 [TCMDC-135536]
  % Inhibition: 25%

## CCNC(=O)Nc1ccc(N(C)c2ccnc(NC3CC3)n2)cc1 [TCMDC-138763]
  % Inhibition: 40.84%

## C=C[C@H]1CN(CCCCCCC)CC[C@H]1CC(O)Cc1ccnc2cc(O)c(OC)cc12 (stereo partly shown) [TCMDC-139963]
  % Inhibition: 16.88%
